From PubChem BioAssay
The sample as a whole holds a higher share of hits than the screen did.
FBPA Giardia inh: Giardia lamblia aldolase inhibition. hit rate 0.71% among 290,000. A8B2U2. Potency, µM (highest dose often 59.6 µM), without a hit: top-dose activity, negative = inhibition, most hits filed as inhibitors. purified Giardia FBPA. AID 2451; further: potency means the concentration at half of the fitted maximal effect; on the % scale 0 is the no-effect control and ±100 the full control effect; nearly all actives have a fitted effect of over 55% in size
Target sequence (A8B2U2 whole entry, looked up): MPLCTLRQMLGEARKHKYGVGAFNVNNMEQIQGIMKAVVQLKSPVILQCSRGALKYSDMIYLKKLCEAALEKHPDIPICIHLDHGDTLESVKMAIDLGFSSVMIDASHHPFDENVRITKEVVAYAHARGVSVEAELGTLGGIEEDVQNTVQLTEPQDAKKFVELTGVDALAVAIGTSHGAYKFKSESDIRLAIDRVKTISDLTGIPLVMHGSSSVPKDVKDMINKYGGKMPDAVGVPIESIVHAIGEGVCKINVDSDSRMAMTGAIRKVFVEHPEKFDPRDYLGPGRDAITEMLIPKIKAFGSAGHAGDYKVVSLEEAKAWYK
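Giardia FBPA (40 nM reagent) was preincubated 10 min at RT with compound (up to 57.5 uM final), then substrate plus GAPDH/TPI/NAD/arsenate coupling system with diaphorase/resazurin was added; resorufin fluorescence (525/598 nm) was read after 20 min.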
TbPYK inhibitor: blocks Trypanosoma brucei pyruvate kinase; TbPYK enzyme, Kinase-Glo Plus ATP luminescence, 45 min; hit rate 0.12% among 410,000; Q57TT1; Potency, µM (titrated, usually from 76.8 µM), without a hit: top-dose activity, negative = inhibition, hits mostly inhibitors; AID 624173; further: potency means the concentration at half of the fitted maximal effect; on the % scale 0 is the no-effect control and ±100 the full control effect; nearly all actives have a fitted effect of over 50% in size
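In this concentration-response screen, enzyme-free wells defined baseline while DMSO plates tracked drift. Each reaction combined TbPYK, substrate, compound and 130 uM ADP for 45 min at room temperature. Kinase-Glo Plus luminescence gave the signal.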
Cycloheximide cs: counter-screen hit for Shiga toxin inhibitors, cycloheximide | hit rate 12% among 300,000 | max response, % | cell reporter, cycloheximide protein synthesis inhibition counterscreen | AID 2314; in the data active means max response mostly above about 13%, no sharp cut-off; inactive means mostly below about 14%; further: read at 38.3 µM for the half of the compounds with a filed dose; 0% is about no effect
RE007 growth inh: less growth of the S. pombe RE007 Vpr strain. S. pombe RE007 Vpr strain, BacTiter-Glo ATP luminescence, 24 h. AID 651644. Potency, µM (top dose mostly 92.2 µM), for the others: at the top dose activity change, negative = less growth, actives largely listed as inhibitors. hit rate 0.21% among 360,000; active means well fitted falling curve with a large enough effect; inconclusive means small, poorly fitted or top-dose-only effect; inactive means no such curve, though single readings can be large or run the other way; further: potency means the concentration at half of the fitted maximal effect; on the % scale 0 is the no-effect control and ±100 the full control effect; nearly all actives have a fitted effect of over 50% in size
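Fission yeast RE007 carrying one integrated HIV-1 vpr copy, seeded at OD 0.01 in PMG+AL medium with 23 nL pinned compound. Grown 24 h at 30 degrees; viability read by BacTiter-Glo luminescence after 5 min.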
LmPK inh: LmPK (Leishmania mexicana) enzyme inhibition; Q27686; purified LmPK, Kinase-Glo ATP luminescence, 1 h; Potency, µM (top dose mostly 57.5 µM), inactives show at the highest dose activity change, negative = inhibition, most hits filed as inhibitors; hit rate 0.37% among 290,000; further: potency means the concentration at half of the fitted maximal effect; on the % scale 0 is the no-effect control and ±100 the full control effect
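qHTS format; LmPK 0.1 nM; substrates PEP 0.5 mM and ADP 0.1 mM. One-hour room-temperature incubation, then coupled luciferase luminescence; 0.5 nM enzyme wells mark activation.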
Shiga inhibitor: Shiga toxin inhibition; Vero cells, Shiga toxin protein synthesis inhibition reporter; hit rate 9.2% among 290,000; inhibition, % at 38.7 µM; in the data active means inhibition mostly above about 28%, no sharp cut-off; inactive means mostly below about 43%; further: 0% is about no effect
Numbers without * were called inactive; [ ] = remark or other dose. Unless noted, the call rests on the fitted dose curve; in most records, active means well fitted curve in the direction sought with a large enough effect; inconclusive means small, poorly fitted or top-dose-only effect, or another doubt; inactive means no such curve, though single readings can be large; an effect the other way counts as inactive or inconclusive.

`Cc1c(NC(=O)c2ccccc2)cccc1[N+](=O)[O-]` gave FBPA Giardia inh -4%, TbPYK inhibitor -2%, Cycloheximide cs 17*, LmPK inh -2% and Shiga inhibitor active.
For O=C(C1CCN(S(=O)(=O)c2cccc3nonc23)CC1)N1CCN(c2ccc(F)cc2)CC1 the results were TbPYK inhibitor 2%.
`Cc1ccc(F)cc1NCC(=O)Nc1ccc(Cl)cc1F` gave FBPA Giardia inh -1%, TbPYK inhibitor 3%, Cycloheximide cs 8, RE007 growth inh 1%, LmPK inh 0% and Shiga inhibitor -2.
For CCOc1ccc(-c2nc(-c3ccccc3C)no2)cc1 the results were FBPA Giardia inh -1%, Cycloheximide cs 68*, LmPK inh inconclusive and Shiga inhibitor 96*.
For CCOc1ncccc1-c1nc(-c2cccs2)no1 the results were FBPA Giardia inh 12%, TbPYK inhibitor 1%, Cycloheximide cs 50*, RE007 growth inh -16%, LmPK inh 4% and Shiga inhibitor 60*.
For COc1cccc(Nc2sc(C(=O)c3ccc4c(c3)OCO4)c(N)c2S(=O)(=O)c2ccccc2)c1 the results were TbPYK inhibitor 1%.
COc1ccc(CCNC(=O)CCSCc2ccccc2Cl)cc1OC was read as TbPYK inhibitor 1%.
CN1CCN(C(c2ccc(Br)cc2)c2cc(Cl)c3cccnc3c2O)CC1 (stereo unspecified) was read as FBPA Giardia inh 10%, TbPYK inhibitor 44%, Cycloheximide cs -8, RE007 growth inh -6%, LmPK inh -11% and Shiga inhibitor 3.
`Cc1cc(C)c2nc3s/c(=C/c4ccccc4)c(=O)n3c2c1` gave FBPA Giardia inh 8%, Cycloheximide cs 15, LmPK inh 0% and Shiga inhibitor 2.
For CC(C)NC(=O)C1(C)CSCC(=O)N1C1CC1 (stereo unspecified) the results were RE007 growth inh 5%.
For CCOC(=O)N1CCc2c(sc3c2c(=O)n(CCc2ccccc2)c(=O)n3Cc2ccc(F)cc2)C1 the results were TbPYK inhibitor 6%.
`O=C(N/N=C/c1ccc(C(F)(F)F)cc1)c1ccncc1` gave FBPA Giardia inh 1%, TbPYK inhibitor -1%, Cycloheximide cs 3, RE007 growth inh -6%, LmPK inh -3% and Shiga inhibitor 7.
Screening CCc1ccc(-c2nc(CS(=O)CC(=O)NCCc3ccccc3)c(C)o2)cc1 (stereo unspecified) returned TbPYK inhibitor 0%, Cycloheximide cs 21*, RE007 growth inh 3%, LmPK inh 9% and Shiga inhibitor 43.
For O=C(CCc1ccc(S(=O)(=O)NC2CCCCC2)cc1)NCc1cccnc1 the results were FBPA Giardia inh 3%, TbPYK inhibitor 4%, Cycloheximide cs 15*, RE007 growth inh 6%, LmPK inh 1% and Shiga inhibitor 31.
Screening COc1ccc(-c2csc(COC(=O)C(C)(C)C)n2)cc1 returned FBPA Giardia inh 0%, TbPYK inhibitor -6%, Cycloheximide cs 30*, RE007 growth inh 4%, LmPK inh -5% and Shiga inhibitor 75*.
`CCOc1cccc(OCCOCCN(C)C)c1` gave FBPA Giardia inh -19%, TbPYK inhibitor -7%, Cycloheximide cs 12, LmPK inh -10% and Shiga inhibitor 52*.
`Cc1ccc2cc(C)c3nnc(SCC(=O)Nc4nc5c(s4)CCCC5)n3c2c1C` gave FBPA Giardia inh 3%, TbPYK inhibitor -9%, Cycloheximide cs 12*, RE007 growth inh 3%, LmPK inh -3% and Shiga inhibitor 20.
`COc1ccc(-n2c(C)cc(C(=O)CSc3ccc(NC(C)=O)cc3)c2C)cc1` gave FBPA Giardia inh 2%, TbPYK inhibitor -7%, Cycloheximide cs 29*, RE007 growth inh 28%, LmPK inh 6% and Shiga inhibitor 69*.
O=C1c2ccccc2C(=O)N1CC(O)COc1ccc(Cl)cc1 (stereo unspecified) was read as FBPA Giardia inh -1%, TbPYK inhibitor 9%, Cycloheximide cs 18*, RE007 growth inh -6%, LmPK inh -1% and Shiga inhibitor 31.
For CCN(CCn1cccn1)C(=O)c1cc(COc2cc(C)ccc2C)on1 the results were TbPYK inhibitor 6%, Cycloheximide cs 62*, RE007 growth inh 2%, LmPK inh -3% and Shiga inhibitor 168*.
COC(=O)c1ccc(CN2C(=O)NC3(CCCCC3)C2=O)cc1 was read as FBPA Giardia inh 8%, TbPYK inhibitor 2%, Cycloheximide cs 119*, RE007 growth inh -8%, LmPK inh 0% and Shiga inhibitor 61*.
`CN(C)/C=N/c1[nH]ncc1C#N` gave FBPA Giardia inh 4%, TbPYK inhibitor -3%, Cycloheximide cs -9, RE007 growth inh -20%, LmPK inh 1% and Shiga inhibitor 28.
Screening Cc1cccc(C)c1NC(=S)NC(=O)c1cccc(Cl)c1 returned TbPYK inhibitor 0% and RE007 growth inh -16%[18.4 µM].
Screening CCNc1ncc2nc(-c3cc(F)cc(F)c3)c(=O)n(CCOC)c2n1 returned FBPA Giardia inh 0%.
Screening COCCCN(C(=S)Nc1ccc(C)cc1Cl)C(C)c1ccncc1 (stereo unspecified) returned FBPA Giardia inh -1%, TbPYK inhibitor 10%, Cycloheximide cs 10, RE007 growth inh 18%, LmPK inh 3% and Shiga inhibitor 9.
C=CCSc1nsc(N)n1 was read as FBPA Giardia inh -10%, TbPYK inhibitor 4%, Cycloheximide cs -2, RE007 growth inh -8%, LmPK inh -3% and Shiga inhibitor -9.
Screening CCOc1ccc2nc(SCC(=O)NCc3ccc(S(N)(=O)=O)cc3)[nH]c2c1 returned FBPA Giardia inh -8%, TbPYK inhibitor 0%, Cycloheximide cs -1, RE007 growth inh 29%, LmPK inh 0% and Shiga inhibitor -8.
For c1ccc(N2CCN(c3ccccc3)C2c2cccs2)cc1 the results were FBPA Giardia inh -3%, TbPYK inhibitor 3%, Cycloheximide cs 30*, RE007 growth inh inconclusive, LmPK inh 4% and Shiga inhibitor 94*.
CCn1cc(C(=O)Nc2ccccc2C(=O)OC)c(=O)c2ccc(C)nc21 was read as FBPA Giardia inh -3%, Cycloheximide cs 51*, LmPK inh 1% and Shiga inhibitor 145*.
